Measurements as given in PubChem BioAssay (EPA / NIEHS).
Where “and” joins values, the source holds several entries; their conditions need not be identical. Identical values can stand only once. Inconclusive results are not listed. Calls of active or inactive are those of the source. Rule for the calls: active = hit-call score of the fitted dose curve at least 0.9, where 1 is the maximum; inconclusive = response in the unintended direction; inactive = score below 0.9.

Assay: TOX21_p53_BLA_p3_viability: Viability Assessment in the Tox21 HCT-116 p53 Agonism Beta-lactamase Assay, Phase 3 (AID 2283593);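 note: cells exposed to compound for 16 h before reading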
Excerpt: TOX21_p53_BLA_p3 is a cell-based, single-readout assay that uses HCT116, a human intestinal cell line, […] in a 1536-well plate.TOX21_p53_BLA_p3_viability is an assay readout measuring cellular ATP content and detected with CellTiter-Glo Luciferase-coupled ATP quantitation.TOX21_p53_BLA_p3_viability used a type of viability reporter where loss-of-signal activity can be used to understand changes in the cell viability. Furthermore, this assay endpoint can be referred to as a secondary readout, because this assay has produced multiple assay endpoints where this one serves a viability function. To generalize the intended target to other relatable targets, this assay endpoint is annotated to the cell cycle intended target family, where the subfamily is cytotoxicity.
Thawing Method: Place 14 mL of pre-warmed thaw medium into a 15 mL of conical tub. Remove the vial of cells to be thawed from liquid nitrogen and thaw rapidly by placing at 37C in a water bath with gentle agitation for 1-2 minutes. Decontaminate the vial by wiping with 70% ethanol before opening in a biological safety cabinet. Transfer the vial contents drop-wise into 14 mL of thaw medium in a sterile 15-mL conical tub. Centrifuge cells at 900 rpm for 4 minutes and resuspend in thaw medium. Transfer contents to the T75 tissue culture flask containing Thaw Medium and place flask in a humidified 37C/5% CO2 incubator. Switch to growth medium at first passage.Propagation Method: Aspirate medium, rinse once in DPBS, add 0.25% Trypsin/EDTA and swirl to coat the cell evenly. Add an equal volume of Growth Medium to inactivate Trypsin after 2-3 minutes incubation at 37C. Centrifuge cells at 900 rpm for 4 minutes and resuspend in growth medium. Cell should be passage or fed at least twice a week.Assay Protocol: Harvest cells from culture in growth medium and resuspend in assay medium. 2.2 Dispense 4000 cells/5 uL/well into 1536-well black/clear bottom plates using a Multidrop dispenser. After the cells were incubated at 37C for 5 hours, 23 nL of compounds dissolved in DMSO were transferred to the assay plate by a PinTool resulting in a 217-fold dilution. Incubate the plates for 16 hours at 37C, 5% CO2. Add 1 uL of 6X LiveBLAzer FRET B/G (CCF4-AM) Substrate Mixture to each well using a BioRAPTR dispenser and incubate the plates at room temperature for 2 hours. Measure fluorescence intensity at 460 and 530 nm emission and 405 nm excitation by an Envision detector. Data is expressed as the ratio of 460nm/530nm emissions. Add 4 uL of Cell-titer Glo to each well using BioRAPTR and incubate the plates at room temperature for […]. For cell viability readout that measures cytotoxicity, 4 ul/well of CellTiter-Glo reagent was added into the assay plates using a Flying Reagent Dispenser. After 30 min incubation at room temperature, the luminescence intensity in the plates was measured using a ViewLux plate reader.
For O=C(OCCN1CCCCC1)C(O)(c1ccccc1)c1ccccc1, the AC50 was 42.4 µM (active). With CC(N)Cc1ccc(O)cc1 (stereo not given) the outcome was “inactive”. For CCOC(=O)NC(C)(C)Cc1ccc(Cl)cc1, the outcome was “inactive”. With O=C1C=C2C=C[C@@H]3C[C@@]2(O1)[C@H]1CCCCN31 the outcome was “inactive”. With CC(C)NCC(O)c1ccccc1Cl (stereo not given) the outcome was “inactive”. With O=c1c2ccccc2[se]n1-c1ccccc1 the outcome was “inactive”. With CC1NCCOC1c1ccccc1 (stereo not given) the outcome was “inactive”. In the case of Oc1cc(Cl)ccc1Cl, the outcome is reported as “inactive”. With CCN(CCO)CCn1c(Cc2ccccc2)nc2c1c(=O)n(C)c(=O)n2C the outcome was “inactive”. With C[C@]12CC[C@H]3[C@@H](CC=C4C[C@@H](O)CC[C@@]43C)[C@@H]1CC[C@@H]2O the AC50 was 43.5 µM (active). For CN(C)S(=O)(=O)N(SC(F)(Cl)Cl)c1ccccc1, the outcome was “inactive”. In the case of COc1ccc(C(=O)N2CCCC2=O)cc1, the outcome is reported as “inactive”. For Oc1cc[c]([Hg][Cl])cc1, the AC50 was 41.6 µM (active) and 18.9 µM (active). With Cc1nnc2n1-c1sc(CCc3ccc(CC(C)C)cc3)cc1C(c1ccccc1Cl)=NC2C (stereo not given) the AC50 was 29 µM (active). With CCC1COC(Cn2cncn2)(c2ccc(Cl)cc2Cl)O1 (stereo not given) the outcome was “inactive”. In the case of C(CCOCC1CO1)COCC1CO1 (stereo not given), the outcome is reported as “inactive”. In the case of S=C=NCCc1ccccc1, the outcome is reported as “inactive”. With CCCCCCC[CH2][Sn]([Cl])([Cl])[CH2]CCCCCCC the AC50 was 57.1 µM (active). For O=c1[nH]oc2c1CCNC2, the outcome was “inactive”. For COC(=O)[C@]12CCC(C)(C)C[C@H]1[C@H]1C(=O)C=C3[C@@]4(C)C=C(C#N)C(=O)C(C)(C)[C@@H]4CC[C@@]3(C)[C@]1(C)CC2, the AC50 was 1.37 µM (active). For O=c1oc2ccccc2c(O)c1Cc1c(O)c2ccccc2oc1=O, the AC50 was 0.819 µM (active). With CN1C[C@H](CNC(=O)OCc2ccccc2)C[C@@H]2c3cccc4c3c(cn4C)C[C@H]21 the outcome was “inactive”. In the case of O=C1c2ccccc2C(=O)c2ccccc21, the outcome is reported as “inactive”. For c1cc[n+]2c(c1)-c1cccc[n+]1CC2, the outcome was “inactive”. For CC(N)=S, the outcome was “inactive”. For CCOP(=O)(OCC)OCC, the outcome was “inactive”. For CC(C)NCC(O)c1ccc([N+](=O)[O-])cc1 (stereo not given), the outcome was “inactive”. For O=C(Cl)CCl, the outcome was “inactive”. In the case of ClC(Cl)(Cl)C(Cl)(Cl)Cl, the outcome is reported as “inactive”. In the case of CCOC(=O)c1cn2nc(OP(=S)(OCC)OCC)cc2nc1C, the outcome is reported as “inactive”. In the case of C[C@]12CC[C@H]3[C@@H](CCC4=CC(=O)CC[C@@]43C)[C@@H]1CC[C@@H]2OC(=O)CCc1ccccc1, the outcome is reported as “inactive”. In the case of Cc1cc(C)c(C(=O)P(=O)(C(=O)c2c(C)cc(C)cc2C)c2ccccc2)c(C)c1, the outcome is reported as “inactive”. For Cc1nnc2n1-c1sc(CCC(=O)N3CCOCC3)cc1C(c1ccccc1Cl)=NC2, the outcome was “inactive”. For CCCCCCCCCCCCN=C(N)N, the outcome was “inactive”. With CC[C@H](OC(C)=O)C(C[C@H](C)NC)(c1ccccc1)c1ccccc1 the outcome was “inactive”. In the case of CO[C@H]1[C@@H](O)C[C@H](O[C@H]2[C@@H](O)C[C@H](O[C@H]3[C@@H](O)C[C@H](O[C@H]4CC[C@@]5(C)[C@H](CC[C@@H]6[C@@H]5C[C@@H](O)[C@]5(C)[C@@H](C7=CC(=O)OC7)CC[C@]65O)C4)O[C@@H]3C)O[C@@H]2C)O[C@@H]1C, the AC50 is reported as 0.101 µM (active). With O=[N+]([O-])O[C@H]1CO[C@H]2[C@@H]1OC[C@H]2O[N+](=O)[O-] the outcome was “inactive”. In the case of CSc1nc(N=[N+]=[N-])nc(NC(C)C)n1, the outcome is reported as “inactive”. In the case of ClCC(Br)CBr (stereo not given), the outcome is reported as “inactive”. With c1cncc([C@@H]2CCCCN2)c1 the outcome was “inactive”.
